Source: the supplement of paper PMC6555819

system: VDR:RXRa (NR concentration 270 nM, RXRa partner concentration 90 nM); assay: PBM binding z-score (relative to random genomic background probes); higher = stronger binding; sequences stand for … in GC…GCGATTGACAGCGTAGAATGAAGG
Protocol: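 Protein-binding microarray (Agilent 4x180K custom design, double-stranded 60-nt probes: 5' GC cap, 34-nt variable region, 24-nt constant primer region; full probe sequence given). Purified or IVT nuclear receptor:RXRα heterodimers (3:1 NR:RXRα, mostly 270:90 nM) or homodimers were incubated for 1 h in PBS with 2% milk and no ligand, then detected with Alexa488 antibodies. Fluorescence from o1-orientation probes (~5 replicates averaged) was converted to z-scores against 500 random hg19 background probes. Variable regions are seed direct-repeat (DR0–DR5) sites, all their single-nucleotide variants and half-site ablations.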

Point of comparison: TAAACAGGGTCAAAGGCCAGAGTACGAATGTCGA, PBM binding z-score 4.92. Against it:
- CCGACTGGGGCAAATGTTACCATACTCAGTACGA — lower, -0.22
- GCGACTGGGGCATGAGCAGGTTACCATAACTTAA — lower, -0.262
- TCTATTAGTTGATTAGGGCAACCGGAACAGCGGA — lower, 0.629
- CTCGAAAGGTCGTTTGAGGTGAGTATACGGATAA — lower, 4.84
- CGTCCAAGGTCAGCTGGTCAGTGAAAGCGACGTG — lower, 2.66
- TCATATAGGTAATACACGTGAAAGTCGGCATCTA — lower, 1.01
- TCGAGAAGGTTACCAATGGGGCATTCAGCTTTCT — lower, 0.778
- ATATGTTGGTTAAGGGTCATTCAGGTTGGTTCGC — higher, 5.55
- TCTTGTAGATCAAACGTTAAGAAAGCCGAAGCCT — lower, 0.359
- TTACCAAGGTGAGCTGTGGTCGTTGATCCAACTC — lower, -0.311
- GCGACTGGGGCAAAGCAGGATACCATAAGGTTGG — lower, -0.613
- TCGCCTAGGTCATTCAGGGGCCAGTATAGAAAGC — lower, 3.06
- TCTAGCAGGCCAGAGGGGCACTCAAGAGGTACGG — lower, -0.288
- AGGATGAGGTTATACGTAGATCAGGGAAGAAAGT — lower, 1.66
- TTACCAAGGTGAAGGTTGTTGATCCCTCTGTAGA — lower, 0.381
- CGAACTAGGTAAGAACAGGACAGTGAAGGATGAT — lower, -0.253
- ATACCACGGTGATCGTGAGGTCGTTGATACTAAC — lower, 1.93
- GCAGATAGGTAATACAAGGTGAAAGTCCGATTGT — lower, 0.13
- AGAATGAGGTTATTAAGATCAGAGAATTGCGGTC — lower, 2.56
- TCTGCTAGGTCAAAGATGGTCAGCTAATCTGCTA — lower, 1.68
- AGTCAAAGTTCAGGACGAGCTAACGTAAAGCACG — lower, 1.8
- GCTAGGAGGACAAGGTCAGAGCTTTGTCCGTAGA — lower, 1.4
- ACTATTAGTTGAGATGAGGGCAACCGATAGGTTG — lower, 0.654
- AGTCAAAGTTCACTAGGTAACGTAAGATTCAGCT — lower, 3.83
- ATATGTCGGTTACATCCGGGTCATTCAGGCTATG — lower, 3.53
- AGAATGAGGTTAAGATCATGGAAACAGAATACAT — lower, 1.28
- GCAGACAGGTGAAACGCCGGTAACTCAGGGTGGC — lower, -0.708
- CGAACGAGGGCATGATTTGATAGCAAATGCCGAT — lower, 0.55
- CCGACTGGGGCAAGGTAACCATAACGCACAGCCA — lower, -0.466
- ATATGTAGGTTAGCTGGGGTCATTCATACTAGGC — higher, 6.21
- CCTACTGGCCCAAAAAGGTCATTGATGCCGATAA — lower, 4.47
- TCTAGTTGGTCAAAGGTCACACAGTCGAAATGCG — higher, 5.68
- CAAACTAGGGCAAGAGGTCAAAGTCCGCTTCCCG — higher, 5.08
- CCTAGCAGGACAGGGTCACTCAAGCATTTCGCTT — lower, 2.9
- ATATGTAGGTTATCGGGTCAATCAGTTTGCGCAT — higher, 5.29
- CCGACTGGGGCAAGGTTACCATGACGCACAGCCA — lower, -0.0991
- CGTCCAAGGTCAAAGGTCAGTGGAGAGATGACGG — higher, 6.82
- TACACAGGGTCAAAGGCCAGAGTACGAATGTCGA — lower, 4.89
- CCGACTGGGGCAGGAAGGTTACCATACCATCCGG — lower, 0.235
